The values below come from PubChem BioAssay (EPA / NIEHS).

SMILES strings stand for the structures. Active and inactive are the calls of the source. Rule for the calls: active = hit-call score of the fitted dose curve at least 0.9, where 1 is the maximum; inactive = score below 0.9.

Experiment [1] can be described thus: APR_HepG2_CellLoss_72hr: Apredica 72-hour HepG2 Assay for Cell Loss (AID 2282915). As to conditions: high-content imaging. In outline: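 Cell number comes from Hoechst 33342-labelled nuclei, imaged at 20x after 3.7% formaldehyde fixation. Dosing was 0.39–200 uM, ten concentrations in duplicate, 0.5% DMSO final, for 72 h. Bidirectional fit relative to DMSO baseline.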

Experiment [2] in a line: APR_HepG2_P-H2AX_72hr: Apredica 72-hour HepG2 Assay for H2AX Phosphorylation (AID 2282916).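 Note: phospho-histone H2A.x immunostain intensity per cell marking DNA damage.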 As to conditions: imaging, actives raise or lower the signal. In outline: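 HepG2; cpd 0.39–200 uM ×10 conc, duplicates; 0.5% DMSO; 72 hr. Fix 3.7% formaldehyde 30 min RT, 0.5% Triton X-100 10 min. Anti-phospho-H2A.x 1:200 + Hoechst 2 ug/mL, 60 min RT; ArrayScan imaging.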
Experiment [3] is described as follows: APR_HepG2_MitoMembPot_72hr: Apredica 72-hour HepG2 Assay for Mitochondrial Membrane Potential (AID 2282917). As to conditions: imaging, actives raise or lower the signal. In outline: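 Membrane potential read by MitoTracker Red CMXRos (250 nM, 30 min, pre-fixation) fluorescence imaging of HepG2 after 72 hr exposure. Ten concentrations, 0.39–200 uM, duplicate wells, 0.5% DMSO; fitted in both directions against DMSO baseline.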

Experiment [4] can be described thus: APR_HepG2_MitoticArrest_72hr: Apredica 72-hour HepG2 Assay for Mitotic Arrest (AID 2282918). As to conditions: high-content imaging, actives raise or lower the signal. An outline of the steps: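 Read-out is phospho-histone H3 immunofluorescence with Hoechst nuclear segmentation, imaged at 20x. Human HepG2 liver cells received ten concentrations (0.39–200 uM, final DMSO 0.5% v/v) for 72 hr before fixation. Gain or loss of signal was fitted relative to DMSO.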

Experiment [5] is described as follows: APR_HepG2_MicrotubuleCSK_72hr: Apredica 72-hour HepG2 Assay for Microtubule CSK Stabilty (AID 2282919). As to conditions: HepG2 microtubule cytoskeleton, high-content imaging, actives raise or lower the signal. An outline of the steps: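 Read-out is tubulin fluorescence intensity from high-content imaging of HepG2 cells, with nuclei identified by Hoechst 33342. Treatment lasts 72 h at 0.39–200 uM, and curves are fitted bidirectionally against the DMSO negative control.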

A short description of experiment [6]: APR_HepG2_P-H2AX_24hr: Apredica 24-hour HepG2 Assay for H2AX Phosphorylation (AID 2282920). As to conditions: high-content imaging, actives raise or lower the signal. An outline of the steps:
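HepG2, 24 hr, cpd 0.39–200 uM (10 conc, duplicate), DMSO 0.5% v/v final. Fix 3.7% formaldehyde, Triton X-100 permeabilize, anti-phospho-H2A.x 1:200 + Hoechst 2 ug/mL. Imaged, bidirectional fit vs DMSO.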

Experiment [7] is described as follows: APR_HepG2_StressKinase_24hr: Apredica 24-hour HepG2 Assay for Stress Kinase (AID 2282922). As to conditions: HepG2 stress kinase (phospho-c-Jun) imaging, actives raise or lower the signal. An outline of the steps: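 HepG2, 24 hr dosing, 0.39–200 uM in duplicate, 0.5% DMSO; formaldehyde fix (3.7%), 0.5% Triton X-100; anti-phospho-c-Jun + Cy3 secondary, Hoechst counterstain; ArrayScan imaging; bidirectional curve fit vs DMSO baseline.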

A short description of experiment [8]: APR_HepG2_p53Act_72hr: Apredica 72-hour HepG2 Assay for p53 Activation (AID 2282923).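 Note: average cellular p53 protein immunofluorescence intensity in HepG2 cells.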 As to conditions: high-content imaging, actives raise or lower the signal. In outline:
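10-pt conc. 0.39–200 uM, duplicate, 0.5% DMSO; 72 hr exposure; 3.7% formaldehyde fix, 0.5% Triton perm; sheep anti-p53/Cy5 + Hoechst; ArrayScan 20x, 6 images/well; gain/loss fit vs DMSO.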

The nature of experiment [9]: APR_HepG2_MitoMass_72hr: Apredica 72-hour HepG2 Assay for Mitochondrial Mass (AID 2282924).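 Note: MitoTracker Red CMXRos stain intensity per cell imaged as mitochondrial mass.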 As to conditions: high-content imaging, actives raise or lower the signal. In outline:
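HepG2, 72 hr cmpd, 10 conc 0.39–200 uM in dup, DMSO 0.5% v/v. MitoTracker Red CMXRos 250 nM 30 min pre-fix; formaldehyde 3.7% fix 30 min RT. HCS imaging, gain/loss fit vs DMSO.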

Experiment [10] is described as follows: APR_HepG2_StressKinase_72hr: Apredica 72-hour HepG2 Assay for Stress Kinase (AID 2282921). As to conditions: HepG2 stress kinase (phospho-c-Jun) imaging, actives raise or lower the signal. In outline: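 Dose 0.39–200 uM (10 pts, duplicate), 0.5% DMSO; 72 h; fix 3.7% formaldehyde 30 min RT; Triton permeabilize; anti-phospho-c-Jun/Cy3 + Hoechst 60 min RT; image 20x; fit gain/loss vs DMSO.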

On to `COc1cc(OC)nc(NC(=O)NS(=O)(=O)c2ncccc2OCC(F)(F)F)n1`, for which the result in experiment [1], in experiment [2], in [3], in experiment [4], in [5] and in experiment [6] was inactive. In addition, the outcome in [7], in experiment [8] and in [9] was inactive.

Regarding `Cc1cnc(C2=NC(C)(C(C)C)C(=O)N2)c(C(=O)O)c1` (stereo not given), the molecule was called inactive in experiment [1], in experiment [2], in experiment [3], in experiment [4], in experiment [5] and in experiment [6]. Besides, the call in experiment [10], in experiment [7], in experiment [8] and in experiment [9] was inactive.

As for `COCC(=O)N(c1c(C)cccc1C)C(C)C(=O)OC` (stereo not given), the outcome in [1], in experiment [2], in experiment [3], in experiment [4], in [5] and in experiment [6] was inactive. In addition, the outcome in [7], in [8] and in [9] was inactive.

For the molecule `COCC(C)N(C(=O)CCl)c1c(C)csc1C` (stereo not given), the AC50 is 51.5 µM (active) in [1], 103 µM (active) in experiment [4], 105 µM (active) in experiment [5] and 86.4 µM (active) in [6]. Besides, the molecule was called inactive in [2], in experiment [3], in [8] and in [9].

As to `CCNP(=S)(OC)O/C(C)=C/C(=O)OC(C)C` (stereo not given), the result in experiment [1], in [2], in experiment [3], in [4], in experiment [5] and in [6] was inactive. For the same molecule, the outcome in experiment [7], in experiment [8] and in [9] was inactive.

Regarding `O=c1n(Cl)c(=O)n(Cl)c(=O)n1Cl`, the result in [1], in experiment [2], in [3], in experiment [4], in [5] and in experiment [6] was inactive. For the same molecule, the call in experiment [8] and in [9] was inactive.

As to `Nc1cnn(-c2ccccc2)c(=O)c1Cl`, the call in [1], in [2], in experiment [3], in experiment [4], in experiment [5] and in [6] was inactive. The result in experiment [7], in experiment [8] and in experiment [9] was inactive.

Turning to `CCOP(=S)(OCC)Oc1nc(Cl)n(C(C)C)n1`, the outcome in experiment [1], in [2], in experiment [3], in experiment [4], in experiment [5] and in experiment [6] was inactive. The molecule was called inactive in experiment [8] and in [9].

Regarding `COP(=S)(OC)SCn1nnc2ccccc2c1=O`, the AC50 in experiment [1] was 100 µM (active). Moreover, the outcome in experiment [2], in experiment [3], in experiment [4], in [5], in experiment [6] and in [8] was inactive. Besides, in experiment [9], the molecule was classed as inactive.

Take `CCCCOCN(C(=O)CCl)c1c(CC)cccc1CC`: the AC50 was 30.6 µM (active) in experiment [1]; 113 µM (active) in [2]; 33.2 µM (active) in [3]; 181 µM (active) in [4]; 10.6 µM (active) in experiment [5]. For the same molecule, the call in [6], in experiment [8] and in experiment [9] was inactive.

Turning to `N#Cc1c(Cl)cccc1Cl`, the molecule was called inactive in experiment [1], in experiment [2], in experiment [3], in [4], in [5] and in experiment [6]. The outcome in experiment [8] and in [9] was inactive.

In the case of `CN=C=S`, the AC50 in experiment [1] is 49.2 µM (active). The molecule was called inactive in experiment [2], in experiment [3], in experiment [4], in experiment [5], in experiment [6] and in [8]. In addition, the outcome in experiment [9] was inactive.

Take `CC(C)(C)C(=O)C(Oc1ccc(Cl)cc1)n1cncn1` (stereo not given): in experiment [1], the half-maximal activity concentration (AC50) was 78.6 µM (active). Further, the call in experiment [2], in [3], in experiment [4], in [5], in experiment [6] and in experiment [8] was inactive. Moreover, the call in experiment [9] was inactive.

In the case of `COC(=O)NS(=O)(=O)c1ccc(N)cc1`, the molecule was classed as inactive in experiment [1], in experiment [2], in experiment [3], in [4], in experiment [5] and in experiment [6]. Moreover, the result in experiment [7], in [8] and in experiment [9] was inactive.

Consider `COCc1cnc(C2=NC(C)(C(C)C)C(=O)N2)c(C(=O)O)c1` (stereo not given), for which the result in [1], in experiment [2], in experiment [3], in experiment [4], in [5] and in experiment [6] was inactive. Moreover, the call in experiment [9] was inactive.

In the case of `CC(C)=CC1C(C(=O)OCc2coc(Cc3ccccc3)c2)C1(C)C` (stereo not given), the AC50 in experiment [1] is 40.1 µM (active); in experiment [3] it was 159 µM (active); in experiment [5], 74.2 µM (active). The result in experiment [2], in [4], in experiment [6] and in experiment [9] was inactive.

Regarding `Nc1c(Cl)c(Cl)nc(C(=O)O)c1Cl`, the result in [1], in experiment [2], in experiment [3], in experiment [4], in [5] and in [6] was inactive. In addition, the molecule was called inactive in experiment [7], in experiment [8] and in [9].

As for `CC(C)NC(=O)N1CC(=O)N(c2cc(Cl)cc(Cl)c2)C1=O`, the molecule was classed as inactive in experiment [1], in [2], in [3], in experiment [4], in experiment [5] and in experiment [6]. Also, the molecule was classed as inactive in experiment [7], in experiment [8] and in [9].

Consider `C=C(C)CN(CC)c1c([N+](=O)[O-])cc(C(F)(F)F)cc1[N+](=O)[O-]`, for which the concentration at half-maximal activity (AC50) was 105 µM (active) in [1] and 135 µM (active) in experiment [5]. Besides, the call in experiment [2], in experiment [3], in experiment [4], in experiment [6], in experiment [7] and in experiment [8] was inactive. Further, the molecule was called inactive in experiment [9].
